Measured values as given in the OligoGym collection.

Target: SLC2A8
Test: pooled miR-30 sensor sort-seq; sequence = guide strand
Conditions: shRNA
Note: reference of the scale not given here.

Sequence | sensor-assay potency score (higher = more potent)
AAAAGGACACTGAAGATGCAGA | -0.924
TCTGCATAGAACATGACGGCGT | -0.336
TTAGCTGCACACAGGAGCCGAG | -0.983
ATTAGCTGCACACAGGAGCCGA | -0.991
TGAGTCAGCAGGAAGCGCGGGG | -0.717
ATTTCGGAGATGTAGACCGGGG | -0.598
TTTGTTCCAGAGTCTTTCCTTT | 0.354
TAGCTGCACACAGGAGCCGAGC | -1.45
TGAACACCATGACCACACCTGA | -0.865
TTGGTGAGGACGCAGATGCCTG | -1.08
TTTAGTTTCAGGGACACAGAAC | -0.989
ATCTCTGACATGAGGAGCCAGG | -1.73

Target: SLC30A10
Test: as above
Conditions: shRNA

Sequence | sensor-assay potency score (higher = more potent)
TAAGCTATGATCTCACCTGAGC | -0.73
ATTTGAAACATTCTATAGCTGC | -0.495
TTAAGCATTTGAAACATTCTAT | 0.231
TCTTTGAACACTGTATCCGCAG | -0.212
TTAGCTAGAAGTTCTAATCAGT | 0.384
TTTTGGGACCATCTGTAGCAGA | -0.988
TCTGAGAATATTTTCTACCTTA | -0.0606
TTTTGTTAAGACTTTGTCCGTG | 0.41
TAACACTGCCAGTTACACGGGT | -0.383
TTAGAAACAAGAACTTCTTTGA | 0.415
TTTGTTAAGACTTTGTCCGTGG | 0.766
TTAAGCTATGATCTCACCTGAG | -0.235

Target: SLC30A1
Test: as above
Conditions: shRNA

Sequence | sensor-assay potency score (higher = more potent)
TTTTCAGCTTTAGTCCTCCTGG | -0.574
TTCACTTGTACTTCCACTGTAT | 0.732
TTTGTTTAGGAACAGTTTGTAG | -1.09
TTGATTTAGAGCCTACACTAGC | -0.669
TAGATTGTTACTAAGTTCTAAA | -0.976
TAGTGTCCCACAACATTGCTTC | 0.199
TTAAGTAATGGATAGGTTGTGT | -0.332
TTAATCTCTATCACAACAGCAG | 0.193
TTTACTACTACAATCACTGAAC | -0.0512
TACACTAGCAAATTCAGGCTGA | 0.702
TAATCTCTATCACAACAGCAGG | -1.43
TTCTTCTCTAGATTGTTACTAA | -0.537

Target: SLC34A1
Test: as above
Conditions: shRNA

Sequence | sensor-assay potency score (higher = more potent)
TTGGAACCCAGTGTGAGCGGGT | 0.313
TCCGTATTGATGACCTTCTGGA | -0.714
TGGACCACGAAGGTCATGCTGG | -0.818
TTGACTAGGAGGATGAGGCAGG | 0.548
